{
  "source": "ChEMBL document CHEMBL3988442",
  "about": "“University of Dundee, Small-Polar-MMV Screening Library” (2021)",
  "note": "Among all 48,000 compounds or so, about 13,000 (27%) showed an effect of 50% or more. This is one part of the list.",
  "data": [
    {"system": "Wolbachia pipientis", "assay": "Anti-Wolbachia Cell-Based Screen", "format": "functional", "set-up": "scale not given: in the data most compounds retested in dose-response had high values", "conditions": "5 µM", "units": {"Percent Effect": "%"}, "values": [
      {"smiles": "CCc1nnc(CN2CCN(C(=O)c3cc4ccccc4[nH]3)CC2)o1", "Percent Effect": 0.1099},
      {"smiles": "Cn1cc(CCNC(=O)N2CCCc3c(F)cccc32)cn1", "Percent Effect": -24.48},
      {"smiles": "CC[C@@]1(O)CCN(C(=O)c2ccc(CN3CCCCCC3)cc2)C[C@H]1O", "Percent Effect": -35.93},
      {"smiles": "CC(C)c1cc(NC(=O)c2ccncc2)[nH]n1", "Percent Effect": 102.9},
      {"smiles": "COc1ncc(NS(=O)(=O)c2ccc(OC)c(C)c2)c(OC)n1", "Percent Effect": -43.62},
      {"smiles": "Cc1nn(C)cc1CN(C)Cc1cc2c(cc1OC(F)F)OCO2", "Percent Effect": 5.231},
      {"smiles": "COc1cc(C)nc(N2CCN(C(C)c3nc(C)no3)CC2)n1", "note": "(configuration not stated)", "Percent Effect": -6.748},
      {"smiles": "COc1ccc(CN(C(=O)C2CCCOC2)c2ccncc2)cc1", "note": "(configuration not stated)", "Percent Effect": -5.222},
      {"smiles": "CC(C)NC(=O)N1CCCCC1c1nnc2n1CCNC2", "note": "(configuration not stated)", "Percent Effect": 134},
      {"smiles": "O=C(O)c1c[nH]c2cc(NS(=O)(=O)c3ccc(Cl)cc3F)ccc12", "Percent Effect": 101.8},
      {"smiles": "O=C(O)C1(n2ccc(-c3ccco3)n2)CCN(Cc2ccccn2)CC1", "Percent Effect": 96.1},
      {"smiles": "Cc1ccc(C(=O)Nc2cc(C(N)=O)ccc2N2CCCCC2)cc1F", "Percent Effect": -3.619},
      {"smiles": "CCc1nc(C)c(C(=O)N(C)Cc2cnc3ccccn23)o1", "Percent Effect": -30.87},
      {"smiles": "Cc1nnc(NCc2ccc(N3CCC(CO)CC3)cc2)c(C#N)c1C", "Percent Effect": 12.23},
      {"smiles": "Cc1cc(N2CCCC(N(C)C)C2)n2nc(C)cc2n1", "note": "(configuration not stated)", "Percent Effect": 4.471},
      {"smiles": "O[C@H]1CC[C@@H](Cc2cc(-c3ccccc3)on2)O[C@@H]1CNCC1CC1", "Percent Effect": 0.08363},
      {"smiles": "CC(C)N1CCc2onc(Cn3cccn3)c2C1", "Percent Effect": -7.292},
      {"smiles": "Cc1nnc(C(C)N2CCN(Cc3noc(C(C)(C)C)n3)CC2)o1", "note": "(configuration not stated)", "Percent Effect": 6.078},
      {"smiles": "Cc1cc(C)cc(OCCN(C)Cc2cscn2)c1", "Percent Effect": -4.131},
      {"smiles": "COc1cc(C(=O)NCc2cc(N3CCOCC3)ncn2)ccn1", "Percent Effect": 5.956},
      {"smiles": "COCCNC(=O)NC1(c2nc(-c3ccncc3)no2)CCCCC1", "Percent Effect": -5.967},
      {"smiles": "C=C(C)COc1cccc(C(=O)NC(C)c2nnn[nH]2)c1", "note": "(configuration not stated)", "Percent Effect": 104.4},
      {"smiles": "NC(=O)CC1CCN(CC(O)c2ccc(Br)cc2)CC1", "note": "(configuration not stated)", "Percent Effect": 25.42},
      {"smiles": "O=C(c1csc(-c2ccccn2)n1)N1CCCC1Cn1cccn1", "note": "(configuration not stated)", "Percent Effect": 108.1},
      {"smiles": "Cn1cc(CNC2CCc3c(ccc(=O)n3Cc3ccncc3)C2)cn1.O=C(O)C(F)(F)F.O=C(O)C(F)(F)F", "note": "(configuration not stated)", "Percent Effect": 101.4},
      {"smiles": "CC1CN(c2ncccc2C(=O)Nc2cccc3c2CCCC3)CCN1", "note": "(configuration not stated)", "Percent Effect": 121.2},
      {"smiles": "C=Cn1ncc(CN2CCc3nc(-c4ccncc4)nc(O)c3C2)c1C", "Percent Effect": 95.82},
      {"smiles": "Cc1ccc(CN2CCC3(CC2)CC(CC(=O)NC(C)C)CO3)s1.O=C(O)C(F)(F)F", "note": "(configuration not stated)", "Percent Effect": 100.2},
      {"smiles": "O=C(CC1CC1)NC[C@]12COC[C@H]1CN(c1ncccn1)C2.O=C(O)C(F)(F)F", "Percent Effect": -5.322},
      {"smiles": "COc1c(C(=O)NCc2cccnc2)nnn1Cc1ccc(C)cc1", "Percent Effect": 7.937},
      {"smiles": "CC(C)c1noc(CN2CCN(C(=O)c3cccnc3O)CC2)n1", "Percent Effect": 109.3},
      {"smiles": "CCCn1cc(CNCC(c2ccc(C)s2)N2CCOCC2)cn1", "note": "(configuration not stated)", "Percent Effect": 19.75},
      {"smiles": "CN1CCOC[C@H]1c1nc(-c2cccc(F)c2)c[nH]1", "Percent Effect": 6.119},
      {"smiles": "CCn1cc(CN2CCc3nc(N4CCOCC4)nc(O)c3CC2)cn1", "Percent Effect": -4.464},
      {"smiles": "COc1cccc(CCC2CCCN(C(=O)c3ccccn3)C2)c1", "note": "(configuration not stated)", "Percent Effect": -14.56},
      {"smiles": "Cc1nn(CC(C)C)c(N(C)C)c1CNCCS(C)(=O)=O", "Percent Effect": -9.669},
      {"smiles": "Cc1nc(-c2ccccc2)n(CC(=O)NC(C)C2CC2)n1", "note": "(configuration not stated)", "Percent Effect": -16.22},
      {"smiles": "CC(C)N(C)Cc1cnc2n1CCN(S(=O)(=O)c1ccccc1)C2.O=C(O)C(F)(F)F", "Percent Effect": 114.3},
      {"smiles": "CCCC(Cn1cnc(-c2ccccc2)c1-c1cncn1CC)N(C)C", "note": "(configuration not stated)", "Percent Effect": 8.465},
      {"smiles": "COc1ccccc1OCC(=O)NS(=O)(=O)c1ccc(Cl)cc1F", "Percent Effect": 6.198},
      {"smiles": "O=C(Cn1ccc(=O)cc1)N1C[C@H]2CC[C@@H]1CN(c1ncccn1)C2", "Percent Effect": -6.945},
      {"smiles": "CCCn1cc(C(=O)NCCc2ccncc2)c(C)n1", "Percent Effect": -13.4},
      {"smiles": "Cc1n[nH]c(C2CN(C(=O)c3cnc[nH]3)CCO2)n1", "note": "(configuration not stated)", "Percent Effect": -6.3},
      {"smiles": "CN(C(=O)CN1CCC(c2cc3ccccc3[nH]2)CC1)C1CC1", "Percent Effect": -16.32},
      {"smiles": "O=C(c1cnccn1)N1CCC2(CC1)C(=O)NCC2c1ccccc1", "note": "(configuration not stated)", "Percent Effect": -11.37},
      {"smiles": "CCOc1ncnc2c1CCN(Cc1csc(C)n1)CC2.O=C(O)C(F)(F)F", "Percent Effect": 7.701},
      {"smiles": "CC1(C)[C@H](Cc2cc(CO)on2)C[C@@H]1NCc1ccc(CO)o1", "Percent Effect": -1.541},
      {"smiles": "COc1ccc(CN2CCC3(CC2)CC(c2cccnc2)CO3)cc1.O=C(O)C(F)(F)F.O=C(O)C(F)(F)F", "note": "(configuration not stated)", "Percent Effect": 103.1},
      {"smiles": "CCOC(=O)C1CN(C(=O)COC)Cc2ncn(CC)c21", "note": "(configuration not stated)", "Percent Effect": -5.507},
      {"smiles": "CN(C(=O)C1CC(=O)N(CCc2ccccc2)C1)c1nccs1", "note": "(configuration not stated)", "Percent Effect": 3.016},
      {"smiles": "O=c1cc(CN2CCCC2)nc2n1CCCN(CC1CCOCC1)C2", "Percent Effect": 2.964},
      {"smiles": "CCN(CC)S(=O)(=O)N1C[C@@H](c2ccccc2)[C@H]2[C@H]1CCCCCN2C", "Percent Effect": 163.4}
    ]}
  ]
}
